Results from PubChem BioAssay.
Active and inactive are the calls of the source.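 How the source made its calls, unless noted: active means compound that reduces growth-factor-driven endothelial tube area in a mixed cell culture, no cutoff stated; inactive means the rest.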

Legend:
[1] = Wnt pathway potentiators raising nuclear beta-catenin – imaging, WNT3A-conditioned medium, mouse C2C12, NPC library, primary screen (AID 1117326; in the data active means nuclear beta-catenin stimulation mostly above about 4.2%, no sharp cut-off; inactive means mostly below about 10%; further: reference of the scale not given here); conditions: stronger effect = higher value
[2] = stimulators of insulin release from INS-1E, primary screen, cell-based, 5 mM glucose, NPC library (AID 1117329;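 active means compound raises insulin release from rat beta cells at 5 mM glucose, no numeric limit stated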; further: reference of the scale not given here); conditions: rat INS-1E insulin secretion, at 10 µM, stronger effect = higher value
[3] = growth inhibition of GSK3B-pretreated HCT116 cells – cell-based, CellTiter-Glo, 0.2 to 20 µM (AID 1117336;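 active means compounds lowering colon cancer cell viability after pretreatment blocking the GSK3B kinase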); conditions: HCT116 viability after GSK3B inhibitor, at 20 µM, stronger effect = higher value
[4] = inhibition of endothelial tube formation, primary screen, imaging, VEGF stimulated, CD31 staining, tube area, NPC library (AID 1117340); conditions: VEGF-stimulated ADSC/ECFC co-culture, at 10 µM, stronger effect = higher value
[5] = GLP1 release stimulators, primary, NCI-H716, NPC library (AID 1117341;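 active means compound raises GLP1 secretion from the human gut endocrine cells, with no numeric limit stated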; further: reference of the scale not given here); conditions: NCI-H716 cells, at 10 µM, stronger effect = higher value
[6] = HCT116 colon cancer cell growth inhibition, primary screen, CellTiter-Glo luminescence, NPC library (AID 1117342;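 active means compounds that lower survival of HCT116 colon cancer cells in the luminescence readout, no numeric limit stated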); conditions: at 20 µM (top of the series)
[7] = reduced SW480 viability measured with CellTiter-Glo, NPC library, primary (AID 1117343;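 active means compounds that lower viability of the colon cancer cells in the luminescence readout, with no numeric limit stated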); conditions: CellTiter-Glo luminescence; at 20 µM (top of the series)
[8] = NPC library primary testing for decreased DLD-1 cell viability via CellTiter-Glo (AID 1117346;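 active means compounds that lower survival of DLD-1 colon cancer cells in the luminescence readout, no cutoff given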); conditions: DLD-1 viability, CellTiter-Glo luminescence; at 20 µM (top of the series)

| Compound | nuclear beta-catenin stimulation ([1]; at 10 µM) | nuclear beta-catenin stimulation ([1]; stimulation, at 2 µM) [%] | insulin secretion stimulation [2] | viability decrease [3] | tube area decrease [4] | GLP1 secretion stimulation [5] | inhibition of viability [6] | viability decrease (inhibition) [7] | viability decrease (inhibition) [8] |
| --- | --- | --- | --- | --- | --- | --- | --- | --- | --- |
| C[N+]1(CCF)[C@@H]2CC[C@H]1CC(OC(=O)C(O)(c1ccccc1)c1ccccc1)C2 (stereo partly drawn) | -2.1% (inactive) | 0.7 | -0.1% (inactive) | 4.8% (inactive) | 16.4% (inactive) | 4.4% (inactive) | 5.8% (inactive) | -2% (active) | -1.5% (inactive) |
| CCCOC(=O)Cc1ccc(OCC(=O)N(CC)CC)c(OC)c1 | 0.4% (inactive) | 1.3 | -1.7% (inactive) | 0.2% (inactive) | -2.3% (inactive) | -1.8% (inactive) | 9.6% (inactive) | 8.2% (inactive) | -4.8% (inactive) |
| C[C@]12CC[C@H]3[C@@H](CCC4=CC(=O)CC[C@@H]43)[C@@H]1CC[C@@H]2OC(=O)CCc1ccco1 | 2.9% (inactive) | 1 | 2.5% (inactive) | -67% (inactive) | 47.2% (active) | -3.2% (inactive) | 23.6% (inactive) | 37.2% (inactive) | 14.9% (inactive) |
| C[C@]12CC[C@H]3[C@@H](CC=C4C[C@@H](O)CC[C@@]43C)[C@@H]1CC[C@@H]2O | 2.9% (inactive) | -0.3 | -1% (inactive) | 3.75% (inactive) | -14.6% (inactive) | -6% (inactive) | 5.2% (inactive) | 28.6% (inactive) | 1.05% (inactive) |
| C[C@]12C=CC(=O)C=C1CC[C@@H]1[C@@H]2CC[C@@]2(C)[C@H]1CC[C@]2(C)O | 6.6% (inactive) | 2.4 | 1.5% (inactive) | 38.6% (inactive) | 31.2% (inactive) | 4% (inactive) | 29.9% (inactive) | 75.7% (active) | 17.9% (inactive) |
| O=C(NC(O)C(Cl)(Cl)Cl)NC(O)C(Cl)(Cl)Cl (stereo not drawn) | 0.9% (inactive) | -2.1 | 9.2% (inactive) | -2.2% (inactive) | 1.1% (inactive) | 0.1% (inactive) | 7.9% (inactive) | -28.2% (inactive) | -0.1% (inactive) |
| C[C@@]12CCCCC[C@@H](Cc3ccc(O)cc31)[C@H]2N | -0.5% (inactive) | 0.1 | 11.2% (inactive) | -4.1% (inactive) | 8.5% (inactive) | -2.3% (inactive) | 13.4% (inactive) | 6.4% (inactive) | -12.5% (inactive) |
